Source: PubChem (several laboratories)
Mtb BioA inh: M. tuberculosis BioA enzyme inhibitors, primary screen, biochemical, plate reader, single point, HTS | purified M. tuberculosis BioA enzyme | inhibition, % at 9.99 µM | 0.096% of 360,000 active | 7,8-diaminopelargonic acid synthase BioA (Mycobacterium tuberculosis); in the data active = inhibition above about 40%
SARS 3CLpro inh: SARS-CoV 3CLpro protease inhibitors, primary screen, biochemical, quenched FRET; Replicase polyprotein 1ab (Severe acute respiratory syndrome coronavirus), P0C6X7; recombinant SARS-CoV 3CLpro, quenched FRET peptide cleavage; inhibition, % at 6 µM; 0.14% of 290,000 active; AID 1706, 2009; in the data active = inhibition above about 12%
FadD28 binding: inhibitors of FadD28 bisubstrate probe binding, primary screen, biochemical, fluorescence polarization, single point; AID 588549, 2011; 0.22% of 360,000 active; Mycobacterium tuberculosis FadD28 fatty-acid-AMP ligase; inhibition, % at 12.5 µM; in the data active = inhibition above about 8.5%, passing the limit was not always enough
GDH-TPI counter: GDH-TPI coupling enzyme inhibitors, primary screen, artefact control for M. tuberculosis FBA inhibitor project, biochemical, absorbance, full deck; GDH-TPI coupled enzyme counterscreen, NADH absorbance; inhibition, % at 4.8 µM; 1.2% of 360,000 active; AID 588335, 2011; in the data active = inhibition above about 30%
FBA Mtb inh: Mtb FBA enzyme inhibitors, primary screen, biochemical, fluorescence, strain H37Rv. Fructose-bisphosphate aldolase (Mycobacterium tuberculosis (strain ATCC 25618 / H37Rv)), …. purified M. tuberculosis FBA, fluorescence read-out. inhibition, % at 1 µM. 2.3% of 360,000 active; in the data active = inhibition above about 27%
Target sequence (P9WQA3 whole entry, looked up): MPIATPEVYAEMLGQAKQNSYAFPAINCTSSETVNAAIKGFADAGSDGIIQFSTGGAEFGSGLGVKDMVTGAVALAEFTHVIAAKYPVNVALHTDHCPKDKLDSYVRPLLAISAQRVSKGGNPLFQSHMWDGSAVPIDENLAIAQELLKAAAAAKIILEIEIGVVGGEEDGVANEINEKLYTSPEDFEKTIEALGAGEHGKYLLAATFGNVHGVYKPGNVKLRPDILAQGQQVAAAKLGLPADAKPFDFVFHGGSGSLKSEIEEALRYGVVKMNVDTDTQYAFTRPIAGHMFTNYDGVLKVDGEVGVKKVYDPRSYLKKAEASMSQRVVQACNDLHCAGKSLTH
Hits are given with their value; - = inactive; . = not tested or not shown; + = active, no number. Hits are enriched below; roughly 3.1% of the tested compounds scored in any of these assays.

SMILES	Mtb BioA inh	SARS 3CLpro inh	FadD28 binding	GDH-TPI counter	FBA Mtb inh
CCc1cccc2c(C(=O)COC(=O)/C=C/c3ccccc3OC)c[nH]c12	-	-	-	-	-
CC(C)n1c(O)c(C=NCc2ccccc2)c(=O)[nH]c1=S	.	-	-	40	-
C[C@H](CO)N1C[C@H](C)[C@@H](CN(C)S(=O)(=O)c2ccc(F)cc2)OCCCC[C@H](C)Oc2ccc(NS(=O)(=O)c3ccc(F)cc3)cc2C1=O	-	.	.	.	.
COc1ccc(/C=C/C(=O)Nc2cccc(S(=O)(=O)NC3=NCCCCC3)c2)cc1	-	-	-	50.6	-
O=C(C[C@@H]1C=C[C@@H](NC(=O)C2CCOCC2)[C@@H](CO)O1)NCC1CCCCC1	-	.	.	.	.
O=S(c1ccccc1O)S(=O)c1ccccc1O (configuration not stated)	.	.	28.1	-	-
Cc1cc(C)n2nc(-c3ccc(F)cc3)nc2n1	-	-	-	-	-
O=C1NC(=S)SC1=C1CCCCCC1	-	-	-	33.2	-
Cc1ccc(C(=O)N2N=C(c3ccc(NS(C)(=O)=O)cc3)CC2c2cccs2)cc1 (configuration not stated)	-	-	-	-	-
CNC[C@@H]1OCCCC[C@H](C)Oc2ccc(NC(=O)Nc3ccc(C(F)(F)F)cc3)cc2C(=O)N([C@H](C)CO)C[C@@H]1C	-	.	.	.	.
COc1ccc(C2CC(c3ccc(Cl)cc3)=NN2c2ccc(S(N)(=O)=O)cc2)cc1 (configuration not stated)	-	.	-	-	+
CCOC(=O)c1cc(OC)c2cccc(CN3CCC(C)(C(=O)NCCOC)C3)c2c1 (configuration not stated)	-	.	-	-	28.5
Cc1noc(C)c1S(=O)(=O)Nc1ccc2c(c1)C(=O)N([C@H](C)CO)C[C@@H](C)[C@H](CN(C)C(=O)Nc1cccc3ccccc13)O2	-	.	.	.	.
CCCCNc1c(-c2cccc(-c3cc(C(C)=O)cs3)c2)nc2cc(C)ccn12	-	.	-	32.8	-
Cc1cccc(-c2nnc(SCC#N)n2Cc2ccccc2)c1	-	-	-	-	-
O=C(C[C@H]1CC[C@H](NC(=O)c2ccncc2)[C@H](CO)O1)NCC1CC1	-	.	.	.	.
N#Cc1ccc2c(c1)nc1ccccn12	.	-	-	-	+
O=C(c1cccnc1)N1C[C@@H]2[C@H](c3ccccc31)[C@H](CO)N2C(=O)C1CC1	-	.	.	.	.
COc1ccc2c(c1OC)C(=O)N1C2SC(C)(C)[C@H]1C(=O)NCC(C)C (some centres not stated)	-	-	.	-	152
COC(=O)Cn1c(=O)c2c(n(Cc3ccccc3)c1=O)N/C(=C/c1ccc(OC)cc1)C2=O	.	-	-	41	-
CC1(C)OC(C)(C)/C(=C\c2ccc(OCC(N)=O)cc2)C1=O	-	.	-	35	-
C[C@H]1CN([C@@H](C)CO)C(=O)c2cc(-c3ccc(C#N)cc3)cnc2O[C@H]1CN(C)C(=O)Nc1ccc(C(F)(F)F)cc1	-	.	.	.	.
CCOC(=O)N1CCN(CCC(=O)Nc2cc([N+](=O)[O-])ccc2OC)CC1	.	-	-	-	-
N=c1c(C(=O)NC2CCCC2)cc2c(=O)n3ccccc3nc2n1CC1CCCO1 (configuration not stated)	.	-	-	-	+
CCn1c(O)c(/C=N/NC(=O)c2ccccc2)c(=O)[nH]c1=S	.	-	-	32	-
SMILES	Mtb BioA inh	SARS 3CLpro inh	FadD28 binding	GDH-TPI counter	FBA Mtb inh
CCOC(=O)C1=C(O)C(=O)N(c2ccc(S(N)(=O)=O)cc2)C1c1cccc([N+](=O)[O-])c1 (configuration not stated)	.	-	-	32	-
CC(C)NC(=O)N(C)C[C@@H]1Oc2c(NS(=O)(=O)c3cn(C)cn3)cccc2C(=O)N([C@H](C)CO)C[C@H]1C	-	.	.	.	.
Cc1coc2cc3oc(=O)c(CCC(=O)NCC(=O)O)c(C)c3cc12	-	-	.	-	27.6
COc1ccc2oc3ccc(OC)cc3c(=O)c2c1	.	-	-	-	48.7
COc1ccccc1Oc1coc2c(CN(C)C)c(O)ccc2c1=O	-	-	-	-	114
CC(C)C(OC(=O)/C=C/c1ccc2c(c1)OCO2)C(=O)NC(N)=O (configuration not stated)	-	-	-	41	-
N#C/C(=C\c1ccc(O)c(O)c1)C(=O)NCCc1ccccc1	-	.	11	-	-
CCOc1cccc2cc(C(=O)NCc3ccc(Cl)cc3)c(=N)oc12	-	-	-	-	-
Oc1c(Br)cc(C2N=C(c3ccccc3)NO2)cc1Br (configuration not stated)	-	-	-	32	-
O=C(CC(c1cccs1)S(=O)(=O)c1ccccc1)c1ccc(F)cc1 (configuration not stated)	.	-	-	-	-
COc1ccc(CN(C)C[C@@H]2OCCCC[C@H](C)Oc3ccc(NC(=O)CCCN(C)C)cc3C(=O)N([C@H](C)CO)C[C@@H]2C)cc1	-	.	.	.	.
